The values that follow come from ChEMBL document CHEMBL4513141, “CO-ADD screening of NIH (USA) - Clinical Collection” (2021).

By Inhibition is commonly meant the relative decrease from the control value, in per cent.

SMILES strings stand for the structures. Measured potencies and affinities stand elsewhere.

The subject of the assay is Candida albicans. Particulars: 20 µM.
For the compound `NC(=O)C[S+]([O-])C(c1ccccc1)c1ccccc1` (stereo not drawn) [MODAFINIL], the Inhibition was 2.96%.

Consider `CCCC(C)(COC(N)=O)COC(=O)NC(C)C` (stereo not drawn) [CARISOPRODOL], for which the Inhibition was 4.69%.

For `C[C@]12CCC(=O)C[C@@H]1CC[C@@H]1[C@@H]2CC[C@@]2(C)[C@H]1CC[C@]2(C)O` [MESTANOLONE], the Inhibition worked out at 11.7%.

For the compound `CN(C)CCc1c[nH]c2ccc(Cn3cncn3)cc12.O=C(O)c1ccccc1` [RIZATRIPTAN BENZOATE], the Inhibition came to 5.06%.

In the case of `CC(NC(C)(C)C)C(=O)c1cccc(Cl)c1.Cl` (stereo not drawn) [BUPROPION HYDROCHLORIDE], the Inhibition worked out at 4.99%.

With `CCOC(=O)C1=C(COCCN)NC(C)=C(C(=O)OC)C1c1ccccc1Cl` (stereo not drawn) [AMLODIPINE], the Inhibition came out at 4.94%.

In the case of `CC(C)NCC(O)COc1cccc2[nH]ccc12` (stereo not drawn) [PINDOLOL], the Inhibition stood at 3.5%.

With `Cl.Oc1ccc2c3c1OC1C(O)CC[C@@]4(O)[C@@H](C2)N(CC2CCC2)CC[C@]314` (stereo partly drawn), the Inhibition is 2.98%.

Turning to `CC[C@@H]1/C=C/C=C/C[C@H](C)[C@@H](O)[C@](C)(O)C(=O)[C@H](C)[C@@H](O)[C@H](C)C(=O)[C@H](C)[C@@H](O)[C@H](C)/C=C/C(=O)O[C@H]2[C@@H](C)[C@@H](CC1)O[C@@]1(CC[C@@H](C)[C@@H](C[C@H](C)O)O1)[C@@H]2C`, the Inhibition is 5.45%.

For `CN1[C@@H]2CC[C@H]1C[C@@H](OC(=O)c1c[nH]c3ccccc13)C2.Cl`, the Inhibition is 3.12%.

In the case of `CCC1(c2ccc(N)cc2)CCC(=O)NC1=O` (stereo not drawn) [AMINOGLUTETHIMIDE], the Inhibition was 2.63%.

As to `NCCc1ccccn1`, the Inhibition was determined as 3.53%.

As for `CC[N+](C)(C)c1cccc(O)c1.[Cl-]` [EDROPHONIUM CHLORIDE], the Inhibition was 2.22%.

`COc1cc([C@@H]2c3cc4c(cc3[C@H](O)[C@H]3COC(=O)[C@H]23)OCO4)cc(OC)c1OC` [PODOFILOX]: the Inhibition was found to be 0.66%.

Consider `CC(COc1ccccc1)N(CCCl)Cc1ccccc1.Cl` (stereo not drawn) [PHENOXYBENZAMINE HYDROCHLORIDE], for which the Inhibition was 4.97%.

With `COc1cc(-c2ccc(=O)[nH]n2)ccc1OC(F)F` [ZARDAVERINE], the Inhibition was 1.79%.

For the compound `Cl.c1ccc2c(CC3=NCCN3)cccc2c1` [NAPHAZOLINE HYDROCHLORIDE], the Inhibition worked out at 3.38%.

Consider `Cl.O=C1CC2(CCCC2)CC(=O)N1CCCCN1CCN(c2ncccn2)CC1` [BUSPIRONE HYDROCHLORIDE], for which the Inhibition came to 5.32%.

Take `CC1CCC[C@H](O)CCCCCc2cc(O)cc(O)c2C(=O)O1` (stereo partly drawn): the Inhibition worked out at 2.99%.

Take `C#C[C@]1(OC(C)=O)CC[C@H]2[C@@H]3CCC4=CC(=O)CC[C@@H]4[C@H]3CC[C@@]21C` [NORETHINDRONE ACETATE]: the Inhibition was 6.32%.

With `Cl.O[C@@H]1CCCC[C@H]1N1CCC(c2ccccc2)CC1`, the Inhibition worked out at 3.46%.

Regarding `Cl.O=C1CC[C@@]2(O)[C@H]3Cc4ccc(O)c5c4[C@@]2(CCN3CC2CC2)[C@H]1O5` [NALTREXONE HYDROCHLORIDE], the Inhibition is 3.06%.

With `C[N+]1(C)CCCC(OC(=O)C(O)(c2ccccc2)c2ccccc2)C1.[Br-]` (stereo not drawn) [MEPENZOLATE BROMIDE], the Inhibition worked out at 4.42%.

As for `CN[C@@H]1C[C@@H](c2ccc(Cl)c(Cl)c2)c2ccccc21.Cl` [INDATRALINE HYDROCHLORIDE], the Inhibition turned out to be 2.5%.

On to `CN(C)CCOc1ccc(/C(=C(/CCCl)c2ccccc2)c2ccccc2)cc1.O=C(O)CC(O)(CC(=O)O)C(=O)O` [TOREMIFENE CITRATE], for which the Inhibition amounted to 1.73%.

Take `CC(C)CC(N(C)C)C1(c2ccc(Cl)cc2)CCC1` (stereo not drawn) [SIBUTRAMINE]: the Inhibition was found to be 2.06%.

As to `C[N+]1(C)CCN(c2ccccc2)CC1.[I-]` [DIMETHYLPHENYLPIPERAZINIUM IODIDE], the Inhibition turned out to be 2.58%.

In the case of `CN(C)CCc1c[nH]c2ccc(C[C@H]3COC(=O)N3)cc12` [ZOLMITRIPTAN], the Inhibition came out at 2.65%.

In the case of `c1ccc2c(c1)Nc1ccccc1S2` [PHENOTHIAZINE], the Inhibition worked out at 4.65%.

For `CC(O)(CS(=O)(=O)c1ccc(F)cc1)C(=O)Nc1ccc(C#N)c(C(F)(F)F)c1` (stereo not drawn) [BICALUTAMIDE], the Inhibition is -0.48%.

Consider `O=C(O[C@@H]1Cc2c(O)cc(O)cc2O[C@@H]1c1cc(O)c(O)c(O)c1)c1cc(O)c(O)c(O)c1` [EPIGALOCATECHIN GALLATE], for which the Inhibition amounted to 3.47%.

Regarding `Br.Br.CN1CC[C@]2(c3cccc(O)c3)Cc3nc4ccccc4cc3C[C@H]2C1.O`, the Inhibition was found to be 0.66%.

Turning to `CC(=O)OC1C([N+]2(C)CCCCC2)C[C@H]2C3CC[C@H]4C[C@H](OC(C)=O)C([N+]5(C)CCCCC5)CC4(C)[C@H]3CCC12C.[Br-].[Br-]` (stereo partly drawn), the Inhibition is -0.59%.
